Marburg entry inh = Marburg virus entry inhibition; Marburg virus pseudotyped entry inhibition, cell reporter; 300,000 tested, 1.8% active; Potency, µM (doses to about 37.8 µM), usual class: inhibitors; calls by dose curve; tested in HEK293 cells
HCV inh = inhibitors of hepatitis C virus infection. Potency, µM (series often up to 41.8 µM), usual class: inhibitors. Huh7.5.1 HCVcc-Cre infection, luciferase reporter, 44 h. 340,000 tested, 3.4% active; active = well fitted inhibition curve with a large enough effect; inconclusive = small, poorly fitted or top-dose-only effect, or another doubt; inactive = no such curve, though single readings can be large or run the other way
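Seed cells (1,000/well) for 4 h; treat with compound and infect with HCVcc-Cre, moi about 0.5. Incubate 44 h, then detect luciferase activity.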
Lassa entry inh = blocks Lassa virus binding to or entry into cells. 300,000 tested, 1.2% active. AID 540256. Lassa virus pseudotype entry inhibition, cell reporter. Potency, µM (titrated, usually from 37.9 µM), hits mostly inhibitors; calls by dose curve; tested in HEK293 cells; also: nearly all actives have a fitted effect of over 50% in size
FMDV antiviral = antivirals against foot and mouth disease virus; FMDV antiviral cell-based qHTS; Potency, µM (series often up to 57.9 µM), hits mostly inhibitors; 410,000 tested, 1.2% active; calls by dose curve; tested in HEK293T cells; also: read-out not given here; nearly all actives have a fitted effect of over 45% in size
HCMV antiviral = blocks human cytomegalovirus replication. activity change, negative = inhibition, % at 57.5 µM. 410,000 tested, 4.5% active. HFF cells, HCMV-luciferase reporter, 72 h; active compounds read low; in the data active = activity change below about -60%; inconclusive = no clear call, values can overlap the other calls; inactive = above about -39%
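Compounds were evaluated in HFFs infected with an HCMV luciferase reporter virus (MOI 1 PFU/cell). Luciferase in lysates collected 72 h post infection served as the replication measure.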
Each line names hits and unclear results; the compound was inactive in the other large screens; ! = not active in a repeat. Compounds with a hit are over-represented: about 7.9% of the library has one in this group of screens.

COCC(C)n1c(SCc2cc(=O)n3cc(C)ccc3n2)nc2ccccc2c1=O (centres undefined)	Marburg entry inh 5.01µM, HCV inh inconclusive, Lassa entry inh 6.31µM, HCMV antiviral -60.8
CCC(C)NC(=O)c1ccc(NC(=O)C2=C(C)OCCS2)cc1 (centres undefined)	Lassa entry inh inconclusive, HCMV antiviral -61.5
CCCCn1c(=N)n(CCCOc2ccc(F)cc2)c2ccccc21	Marburg entry inh 10µM, Lassa entry inh inconclusive, FMDV antiviral inconclusive, HCMV antiviral -67 (no result: HCV inh)
O=C(CS(=O)(=O)c1ccccc1)Nc1ccc(N2CCOCC2)cc1	none (no result: Lassa entry inh)
C=CCNC(=S)Nc1cc(C)ccn1	HCMV antiviral -83
Cc1ccc(Cl)cc1N1CCN(C(=O)Cc2csc(Nc3nc(=S)[nH]c4ccccc34)n2)CC1	HCV inh inconclusive, HCMV antiviral inconclusive
O=C(c1cccn1-c1nnc(N2CCCCC2)s1)N1CCN(c2ccccc2)CC1	none (no result: Marburg entry inh, HCV inh)
[O-][n+]1c(/C=C/c2ccccc2)ccc2ccccc21	HCV inh 10µM (no result: Marburg entry inh, Lassa entry inh)
CCOC(=O)CC1(C)Oc2cc(Cl)ccc2N1S(=O)(=O)c1ccc(C)cc1 (centres undefined)	HCMV antiviral -70 (no result: Marburg entry inh, HCV inh, Lassa entry inh)
C=C(C)C(=O)Nc1cccc(C2=NOC3(C2)C[C@@H](C(N)=O)N(C(=O)c2cc([N+](=O)[O-])cc([N+](=O)[O-])c2C)C3)c1 (some centres undefined)	none (no result: Marburg entry inh, Lassa entry inh)
O=C(Nc1ccc(OC(=O)N2CCCCC2)cc1)N1CCOCC1	Marburg entry inh inconclusive, Lassa entry inh inconclusive, FMDV antiviral inconclusive, HCMV antiviral active
O=c1[nH]c(=O)n(Cc2ccco2)c2c1C(C(F)(F)F)(C(F)(F)F)N=C(c1ccc(F)cc1)N2	Marburg entry inh inconclusive, HCV inh inconclusive, Lassa entry inh inconclusive, FMDV antiviral 4.47µM
Cc1cc(C)c2nc(SCC(=O)Nc3ccccc3N3CCOCC3)c(C#N)cc2c1	HCV inh inconclusive
NCC(O)CC(=O)O (centres undefined)	none (no result: Marburg entry inh, HCV inh, Lassa entry inh, HCMV antiviral)
COc1ccccc1CNS(=O)(=O)c1ccc2c(c1)NC(=O)CO2	none (no result: Marburg entry inh, Lassa entry inh)
O=C(OCCN1C(=O)c2ccccc2C1=O)c1cc(S(=O)(=O)N2CCOCC2)ccc1Cl	none
CN(Cc1ccccc1)c1nc2c(S(=O)(=O)c3cccc(Cl)c3)nnn2c2ccsc12	none (no result: Marburg entry inh, HCV inh)
O=C(Nc1ccc(NC(=O)C2CC2)nc1)c1ccccn1	Marburg entry inh inconclusive, Lassa entry inh inconclusive
CCN(CCCNC(=O)c1cc2c(=O)n(CC)c3ccccc3c2s1)c1ccccc1	none (no result: HCV inh)
CCOC(=O)C1CCN(C/C=C/c2ccccc2[N+](=O)[O-])CC1	none
CN(C)S(=O)(=O)c1cccc(N=c2scc(-c3ccc4c(c3)NC(=O)CO4)n2CC2CCCO2)c1 (centres undefined)	Marburg entry inh inconclusive, HCV inh inconclusive, Lassa entry inh inconclusive, FMDV antiviral 28µM, HCMV antiviral inconclusive
COc1ccccc1N(C)S(=O)(=O)c1ccc(C(=O)NC2CCCCC2)cc1	Lassa entry inh 10µM, FMDV antiviral inconclusive, HCMV antiviral inconclusive
C[C@@H]1CN([C@@H](C)CO)C(=O)CCCn2nncc2CO[C@H]1CN(C)C(=O)C1CC1	none (no result: Marburg entry inh, HCV inh, Lassa entry inh)
COc1ccc(CN2CCC3(CC2)c2ccccc2[C@@H](NC(=O)c2ccco2)[C@@H]3OC)c(O)c1	none (no result: Marburg entry inh, HCV inh, Lassa entry inh, HCMV antiviral)
CC1CCC(C(C)C)C(OCC(O)CNC(C)c2ccccc2)C1 (centres undefined)	Marburg entry inh inconclusive, HCV inh inconclusive, Lassa entry inh inconclusive, FMDV antiviral inconclusive, HCMV antiviral -98
Cc1ccc(Cl)cc1N(CC(=O)N1CCOCC1)S(C)(=O)=O	none (no result: Marburg entry inh, Lassa entry inh)
COc1ccc(C=NNc2nc3ccccc3s2)cc1	Marburg entry inh 7.1µM, Lassa entry inh inconclusive
COc1cccc(N(C(=O)Cn2nnc(-c3ccc(C)cc3)n2)C(C(=O)NC(C)(C)C)c2c[nH]c3ccccc23)c1 (centres undefined)	Marburg entry inh inconclusive, HCV inh inconclusive, Lassa entry inh inconclusive, HCMV antiviral -66
CC[C@@H]1CN2CCc3cc(OC)c(OC)cc3[C@H]2C[C@@H]1C[C@H]1NCCc2cc(OC)c(OC)cc21	Marburg entry inh 0.33µM (no result: HCV inh, Lassa entry inh, FMDV antiviral, HCMV antiviral)
NS(=O)(=O)c1ccc(Nc2nc3ccccc3nc2NS(=O)(=O)c2cccc([N+](=O)[O-])c2)cc1	none
C=C1C(=O)[C@]23C[C@H]1CC[C@H]2[C@]1(C)[C@@H](OC(C)=O)CC[C@@](C)(C(=O)OC)[C@H]1C[C@@H]3OC(C)=O	FMDV antiviral 11.2µM, HCMV antiviral -100.0 (no result: Marburg entry inh, HCV inh, Lassa entry inh)
CCOC(=O)c1c(NC(=O)CS(=O)(=O)c2ccc(C)cc2)sc2c1CCC(C)C2 (centres undefined)	none (no result: Marburg entry inh, HCV inh)
Cc1ccc(OCCC(=O)OCC(=O)c2ccc3c(c2)NC(=O)CO3)cc1	none (no result: Marburg entry inh, Lassa entry inh)
CC(C)NC(=O)NC1N=NC(Nc2ccc(Cl)cc2)=N1 (centres undefined)	none (no result: HCV inh, Lassa entry inh, FMDV antiviral, HCMV antiviral)
CCN(CC)C(=O)CSc1nc(-c2cccs2)cc(-c2cccs2)c1C#N	Marburg entry inh inconclusive, HCV inh 2.5µM, Lassa entry inh 18µM, HCMV antiviral inconclusive
CCN(CC)S(=O)(=O)c1ccc(N2CCOCC2)c(NC(=O)c2ccccc2)c1	none
COc1cccc(C(=O)NC(=S)Nc2ccc(N3CCCC3)cc2)c1	HCV inh inconclusive, Lassa entry inh inconclusive, FMDV antiviral inconclusive
COCCOC(=O)c1[nH]c2c(c1C)C(=O)CC(c1cc(OC)ccc1OC)C2 (centres undefined)	HCV inh inconclusive (no result: Marburg entry inh, Lassa entry inh)
O=C(N/N=C1\C[C@@H](O)[C@@H](O)[C@@H]2[C@@H]3C(=O)N(C[C@@H]4CCCO4)C(=O)[C@@H]3CC[C@@H]12)OCc1ccccc1	none (no result: HCV inh, Lassa entry inh, FMDV antiviral, HCMV antiviral)
COc1cc(NC(=O)c2ccc(Cl)cc2)c(OC)cc1NC(=O)CN1CCCCC1	HCV inh 7.9µM
CCN1CCN(c2ccc(S(=O)(=O)N3CCOCC3)cc2NC(=O)C(C)Oc2ccc(Cl)cc2)CC1 (centres undefined)	Marburg entry inh inconclusive
CC(NC(=O)c1ccc(Br)s1)c1ccncc1 (centres undefined)	Marburg entry inh inconclusive, Lassa entry inh inconclusive
Cc1scc(C(=O)NNC(=S)NCC2CCCO2)c1-c1ccccc1 (centres undefined)	Marburg entry inh inconclusive, HCMV antiviral -62
Oc1ccc(COCc2ccccc2)c2cccnc12	Marburg entry inh inconclusive, HCV inh 5µM, Lassa entry inh inconclusive, HCMV antiviral -99
Cc1ccc(-c2nnc3sc(-c4ccncc4)nn23)cc1	Marburg entry inh 5.8µM, HCMV antiviral inconclusive
CC1(C)Cc2cccc(OCC(=O)Nc3ccccc3F)c2O1	none (no result: Marburg entry inh, Lassa entry inh)
N=c1ccn2c(n1)OC1C(O)C(CO)OC12 (centres undefined)	HCMV antiviral -100 (no result: Marburg entry inh, Lassa entry inh)
Cc1ccc2c(c1)c1ncnc(N3CCN(c4ccccc4)CC3)c1n2C	Lassa entry inh inconclusive, FMDV antiviral 20µM
CCOC(=O)Nc1sc2c(c1C(=O)OCC)CCC2	none
Cc1onc(C(=O)N2CCC(Cc3ccccc3)CC2)c1[N+](=O)[O-]	HCV inh inconclusive, HCMV antiviral -91 (no result: Marburg entry inh, Lassa entry inh)
CCOC(=O)c1cc(C)n(CC2CCC(C(=O)Nc3ccc(C(=O)OC)cc3)CC2)c1C (centres undefined)	FMDV antiviral inconclusive (no result: Marburg entry inh, HCV inh)
CN(C(=O)c1nn(C)c2c1CS(=O)(=O)c1ccccc1-2)c1cccc(Cl)c1	none (no result: Marburg entry inh)
Cc1cccc(Nc2nc(-c3cccs3)cs2)n1	Marburg entry inh inconclusive, HCV inh inconclusive, Lassa entry inh inconclusive
